Test systems include NCI-H23 lung; NCI-H226 lung; NCI-H322M lung; HOP-62 NSCLC; NCI-H460 lung; HOP-92 NSCLC; NCI-H522 lung; A549/ATCC NSCLC; 786-0 renal; COLO 205 colon.
Holding throughout (experiment): NCI-60 one-dose screen, 48 h (100 = growth as untreated, 0 = no growth, -100 = all killed)
Common to all, as to conditions: 10 µM unless noted

Where “and” joins values, the source holds several entries; their conditions need not be identical. Equal values may be shown once. This is part of a sample that, as a whole, favours compounds with a hit. Of some 83,000 tested, about 20% had one in any assay.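 For each line, cells grew in 96-well plates with the test compound present at a single concentration for 48 hours.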 Unmarked numbers belong to inactive results. Calls of active or inactive are those of the source. How the source made its calls: active means growth percent below 10; inactive means the rest.

As to `CCc1ccccc1-c1nc(CN[C@@H]2C[C@@H]3C[C@H]([C@H]2C)C3(C)C)c(C)o1`, the growth in the assay with NCI-H23 lung is -78.7% (active); with NCI-H226 lung, -68.7% (active); with NCI-H322M lung it was -92.5% (active); in the assay with HOP-62 NSCLC it was -78.9% (active); in the assay with NCI-H460 lung, -54.5% (active); in the assay on HOP-92 NSCLC, -81.5% (active). For the same compound, the growth is -85.9% (active) with NCI-H522 lung, -49.7% (active) with A549/ATCC NSCLC, -82.1% (active) in the assay on 786-0 renal and -74.8% (active) with COLO 205 colon.

Regarding `O=C(/C=C1\C(=O)N(Cc2ccccc2)c2ccccc21)c1cc2ccccc2oc1=O`, the growth with NCI-H23 lung is 89.4%; with NCI-H226 lung, 74.2%; in the assay on NCI-H322M lung, 93.9%; with HOP-62 NSCLC, 102%; with NCI-H460 lung it was 103%; in the assay on HOP-92 NSCLC, 87.9%. Further, the growth is 35.4% with NCI-H522 lung, 104% with A549/ATCC NSCLC, 100% with 786-0 renal and 28.6% in the assay on COLO 205 colon.

In the case of `Nc1nc(-c2ccccc2)c(N=Nc2ccc(Cl)cc2Cl)s1`, the growth in the assay on NCI-H23 lung is -43.8% (active); with NCI-H226 lung, -17.4% (active); with NCI-H322M lung, 4.7% (active); in the assay on HOP-62 NSCLC it was -61.9% (active); in the assay with NCI-H460 lung, -66.8% (active); in the assay with HOP-92 NSCLC, -54.1% (active). For the same compound, the growth in the assay with NCI-H522 lung was -15.3% (active); in the assay with A549/ATCC NSCLC, 12.5%; with 786-0 renal it was -51.9% (active); with COLO 205 colon it was -16.6% (active).

On to `CC(=O)Nc1ccc(S(=O)(=O)Nc2ccc(-c3ccc4c(c3)NC(=O)/C4=C\c3ccc[nH]3)cc2)cc1`, for which the growth was 42.1% with NCI-H23 lung; 85% in the assay on NCI-H226 lung; 64.8% with NCI-H322M lung; 87% in the assay on HOP-62 NSCLC; 38.6% with NCI-H460 lung; 91.5% with HOP-92 NSCLC. Moreover, the growth with NCI-H522 lung is 75.2%; in the assay with A549/ATCC NSCLC, 79.6%; with 786-0 renal, 104%; with COLO 205 colon, 96.6%.

Regarding `CC(=O)Nc1cccc(-n2c(COc3ccc(I)cc3)nc3ccccc32)c1`, the growth is 83.5% and 106% in the assay with NCI-H23 lung; 68.3% and 113% with NCI-H226 lung; 102% and 107% with NCI-H322M lung; 118% and 120% in the assay with HOP-62 NSCLC; 103% and 112% in the assay on NCI-H460 lung; 79.9% and 116% with HOP-92 NSCLC. Moreover, the growth in the assay with NCI-H522 lung is 70.1% and 111%; with A549/ATCC NSCLC it was 101% and 108%; in the assay with 786-0 renal it was 101% and 109%; in the assay on COLO 205 colon, 96.9% and 128%.

`COc1ccc(N=Nc2c(N)nn3c(-c4cc5ccccc5oc4=O)ccnc23)cc1`: the growth in the assay with NCI-H23 lung is 36.6%; with NCI-H226 lung, 3.29% (active); in the assay with NCI-H322M lung it was 63.4%; in the assay with HOP-62 NSCLC it was 14.7%; with NCI-H460 lung it was 17.2%; in the assay with HOP-92 NSCLC, 34.3%. Moreover, the growth with NCI-H522 lung is 72.7%; with A549/ATCC NSCLC, 59.4%; in the assay on 786-0 renal it was 15.6%; in the assay with COLO 205 colon, 63.9%.

As for `NS(=O)(=O)c1ccc(N2N=C(c3ccc(NC(=O)Nc4ccccc4)cc3)CC2c2ccc(Br)cc2)cc1` (stereo not given), the growth was -95.2% (active) with NCI-H23 lung; -84.2% (active) with NCI-H226 lung; -87.3% (active) in the assay on NCI-H322M lung; -70.3% (active) in the assay with HOP-62 NSCLC; -83.9% (active) in the assay with NCI-H460 lung; -87% (active) with HOP-92 NSCLC. In addition, the growth with NCI-H522 lung was -79.7% (active); in the assay with A549/ATCC NSCLC, -57.7% (active); in the assay on 786-0 renal, -85.7% (active); with COLO 205 colon, -53.5% (active).

As to `Cc1ccc(-c2cc(C(=O)N=Nc3c(O)[nH]c4ccc(F)cc34)c3ccccc3n2)cc1`, the growth was 15.1% with NCI-H23 lung; 59% in the assay with NCI-H226 lung; 44.4% in the assay with NCI-H322M lung; 6.08% (active) with HOP-62 NSCLC; 1.25% (active) with NCI-H460 lung; 104% with HOP-92 NSCLC. Besides, the growth in the assay on NCI-H522 lung was 25.5%; in the assay on A549/ATCC NSCLC it was 11.2%; in the assay with 786-0 renal it was 44%; in the assay on COLO 205 colon it was 73.9%.

As for `COc1ccc2c(c1)c(-c1cc(N)n3nc(-c4c[nH]c5ccccc45)cc3n1)cn2C`, the growth in the assay on NCI-H23 lung was -69.9% (active); in the assay on NCI-H226 lung it was -33.1% (active); in the assay with NCI-H322M lung, -53.5% (active); in the assay with HOP-62 NSCLC it was -71.5% (active); with NCI-H460 lung, -69.7% (active); with HOP-92 NSCLC, -66.7% (active). Also, the growth in the assay on NCI-H522 lung is -70.4% (active); in the assay with A549/ATCC NSCLC, -88.1% (active); in the assay on 786-0 renal, -84.5% (active); in the assay with COLO 205 colon, -83.9% (active).

For the compound `COc1cc(/C=C/C(=O)c2cnn(-c3cc(=O)[nH]c4ccc(Br)cc34)c2C)cc(OC)c1OC`, the growth was -63.4% (active) in the assay with NCI-H23 lung; -28% (active) in the assay with NCI-H226 lung; 4.7% (active) with NCI-H322M lung; -9.41% (active) with HOP-62 NSCLC; -60.4% (active) with NCI-H460 lung; 25.7% in the assay with HOP-92 NSCLC. Also, the growth in the assay with NCI-H522 lung was -89.1% (active); with A549/ATCC NSCLC, 8.86% (active); with 786-0 renal, -73% (active); in the assay with COLO 205 colon it was -80.7% (active).

On to `Cn1cc(-c2cc3nc(-c4c[nH]c5ccccc45)cc(N)n3n2)c2ccccc21`, for which the growth with NCI-H23 lung is -56.9% (active); in the assay on NCI-H226 lung it was 5.22% (active); in the assay on NCI-H322M lung, 19.4%; in the assay on HOP-62 NSCLC, -68.2% (active); in the assay with NCI-H460 lung, -75.5% (active); in the assay with HOP-92 NSCLC, -29.4% (active). Also, the growth with NCI-H522 lung is -65.5% (active); in the assay on A549/ATCC NSCLC, -81.7% (active); in the assay with 786-0 renal, -90.6% (active); with COLO 205 colon it was -88.8% (active).

For `O=C1Nc2cc(-c3ccc(NS(=O)(=O)c4ccc(-c5ccccc5)cc4)cc3)ccc2/C1=C/c1ccc[nH]1`, the growth with NCI-H23 lung is 4.1% (active); in the assay on NCI-H226 lung it was 66.5%; with NCI-H322M lung it was 47.3%; with HOP-62 NSCLC, 75.9%; in the assay on NCI-H460 lung, 3.38% (active); with HOP-92 NSCLC it was 16.1%. In addition, the growth in the assay with NCI-H522 lung is -11.8% (active); with A549/ATCC NSCLC, 10.5%; in the assay with 786-0 renal, 58.4%; with COLO 205 colon it was 0.446% (active).

The record behind these values is PubChem BioAssay (NCI).
